# Measured values as given in ChEMBL document CHEMBL1201862, “PubChem BioAssay data set” (2004).
# Values joined by “and” are separate entries in the source; they are usually repeats but may differ in a detail not shown here. Identical values can stand only once. About 2,100 (0.53%) of roughly 400,000 compounds were called active. Inconclusive results (about 14%) are left out. How the calls were made is not given here. This excerpt belongs to a sample that is enriched for actives.
# Target: Ataxin-2 (Homo sapiens) (UniProt Q99700)
# Sequence (Q99700 whole entry): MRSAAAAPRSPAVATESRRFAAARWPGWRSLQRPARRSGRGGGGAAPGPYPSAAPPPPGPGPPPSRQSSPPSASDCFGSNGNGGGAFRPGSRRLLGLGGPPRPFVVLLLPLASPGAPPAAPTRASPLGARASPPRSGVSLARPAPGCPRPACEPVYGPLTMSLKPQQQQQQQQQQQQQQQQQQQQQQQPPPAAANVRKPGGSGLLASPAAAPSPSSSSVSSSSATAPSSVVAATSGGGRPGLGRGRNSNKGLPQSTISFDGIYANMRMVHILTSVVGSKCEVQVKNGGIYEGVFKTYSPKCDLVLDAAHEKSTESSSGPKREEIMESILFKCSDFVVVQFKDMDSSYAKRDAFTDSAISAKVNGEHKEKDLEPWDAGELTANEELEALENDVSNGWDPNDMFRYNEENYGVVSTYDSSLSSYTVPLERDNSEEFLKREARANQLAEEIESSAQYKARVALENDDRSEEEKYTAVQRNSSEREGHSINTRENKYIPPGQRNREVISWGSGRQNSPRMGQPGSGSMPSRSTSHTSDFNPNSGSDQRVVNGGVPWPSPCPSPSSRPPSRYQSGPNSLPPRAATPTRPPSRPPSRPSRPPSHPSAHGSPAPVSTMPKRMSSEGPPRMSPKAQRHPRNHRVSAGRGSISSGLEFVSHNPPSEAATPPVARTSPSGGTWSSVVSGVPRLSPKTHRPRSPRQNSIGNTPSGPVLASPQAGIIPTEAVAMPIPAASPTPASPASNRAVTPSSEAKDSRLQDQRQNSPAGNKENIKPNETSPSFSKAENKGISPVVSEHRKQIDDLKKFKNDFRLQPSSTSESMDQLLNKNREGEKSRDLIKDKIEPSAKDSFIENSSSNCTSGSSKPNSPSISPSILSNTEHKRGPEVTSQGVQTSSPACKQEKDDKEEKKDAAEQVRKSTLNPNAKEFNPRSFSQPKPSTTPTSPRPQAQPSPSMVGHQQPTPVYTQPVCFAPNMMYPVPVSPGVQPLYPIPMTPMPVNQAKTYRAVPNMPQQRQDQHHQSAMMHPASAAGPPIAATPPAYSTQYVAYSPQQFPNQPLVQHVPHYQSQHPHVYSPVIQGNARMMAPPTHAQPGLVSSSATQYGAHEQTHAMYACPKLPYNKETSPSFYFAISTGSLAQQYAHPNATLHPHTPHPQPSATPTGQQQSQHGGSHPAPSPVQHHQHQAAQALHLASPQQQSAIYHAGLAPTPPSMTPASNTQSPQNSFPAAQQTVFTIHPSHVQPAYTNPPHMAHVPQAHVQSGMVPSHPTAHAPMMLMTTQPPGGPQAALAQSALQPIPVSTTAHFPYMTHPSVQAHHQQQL
# Test: qHTS for Inhibitors of ATXN expression.
# Format: functional
row,Structure (SMILES),Potency
1,Cc1[nH]c2ccccc2c1C1=CC(=O)C=CC1=O,39.8 µM (active)
2,Nc1nc(O)nc(O)c1N=Cc1ccccc1,inactive
3,CN1CCc2c(sc3c2C(=O)NC(/C=C\c2ccccc2)N3)C1 (centres undefined),inactive
4,Nc1c(C(=O)Nc2ccccc2Br)sc2nc(-c3cccs3)ccc12,inactive
5,NC(=O)C1CCN(CC(=O)Nc2ccccc2Sc2ccc(Cl)cc2)CC1,inactive
6,O=C(NC1CCCc2ccccc21)c1ccccc1Cl (centres undefined),inactive
7,CC(C)C[C@H](NC(=O)c1[nH]cnc1C(=O)Nc1ccc(CNC(=O)OC(C)(C)C)cc1)C(=O)OC(C)(C)C,28.2 µM (active)
8,COc1ccc(Cl)cc1N(CC(=O)N(C)C)S(=O)(=O)c1ccc(C)c([N+](=O)[O-])c1,inactive
9,CCOC(=O)Nc1ccc2c3c(cccc13)-c1ccccc1-2,inactive
10,COc1ccc(/C=C2\CCC/C(=C\C=N\N(C)C)C2=O)cc1,11.2 µM (active)
11,COc1ccccc1C1C2=C(CC(C)(C)CC2=O)N(CC(=O)O)C2=C1C(=O)CC(C)(C)C2,inactive
12,Clc1cccc(N/N=C/c2ccc(N3CCOCC3)s2)c1,39.8 µM (active)
13,Cn1c(C(=O)NCCN2CCOCC2)cc2c(=O)n3ccccc3nc21,inactive
14,COc1ccc(CCNC(=O)COC(=O)C2CC2C)cc1OC (centres undefined),inactive
15,Cc1c(CC(=O)N2CCN(C(=O)C3COc4ccccc4O3)CC2)c(=O)oc2c(C)c(O)ccc12 (centres undefined),inactive
16,COc1cccc(C(=O)NNS(=O)(=O)c2ccccc2)c1,inactive
17,CC(=O)Nc1ccc(CNc2nc(NCCN(C)C)nc3cc(-c4ccccc4)sc23)cc1,31.6 µM (active)
18,Cc1cc(N2CCOCC2)n2ncc(-c3ccccc3Cl)c2n1,inactive
19,CSCCC(NC(=O)/C(=C/c1ccc2c(c1)OCO2)NC(=O)c1cccc([N+](=O)[O-])c1)C(=O)O (centres undefined),inactive
20,CCOc1ccc2nc(O)c(CN(Cc3ccco3)C(CC)c3nnnn3Cc3ccccc3)cc2c1 (centres undefined),20 µM (active)
21,CCOc1ccc(NC(=O)/C(=C/Nc2ccccc2)C(C)=O)cc1,inactive
22,OCC1(CCc2ccccc2)CCN(Cc2cccn2-c2cccnc2)CC1,inactive

row,Structure (SMILES),Potency
1,C[C@H](NC(=O)c1ccc(Cl)cc1)C(=O)OCn1nnc2ccccc2c1=O,8.91 µM (active)
2,COc1ccc(C2=CC(c3ccc(C)cc3)n3nnnc3N2)cc1 (centres undefined),inactive
3,Cc1cccc(C2=NN(c3ccccc3)[C@@H](C(=O)N3CCOC3=O)[C@@H]2c2ccc(F)cc2)c1,inactive
4,O=C(O)c1cccc(NC(=O)c2cc3cc(Br)cc(Br)c3oc2=O)c1,inactive
5,C=CCN1C(=O)/C(=C/c2ccc(O)cc2)S/C1=N/c1nccs1,inactive
6,CN(C1=NS(=O)(=O)c2ccccc21)c1ccc(OC(=O)c2ccncc2)cc1,inactive
7,Cc1ccc2nc3c(cc(C(=O)NCCCn4ccnc4)n3C)c(=O)n2c1,inactive
8,COC(=O)NCC(c1cccnc1)N1CCN(c2ccccc2)CC1 (centres undefined),inactive
9,Cc1cc(F)ccc1NC(=O)c1sc2nc(-c3cccs3)ccc2c1N,inactive
10,CCCCN1C(C(=O)Nc2ncccn2)=C(O)c2ccccc2S1(=O)=O,inactive
11,O=C(OCCN1C(=O)c2cccc3c(N4CCOCC4)ccc(c23)C1=O)c1ccccc1Cl,inactive
12,O=C(CNC(=O)c1ccccc1Br)N/N=C/c1ccccc1O,inactive
13,COc1cc(CCN=Cc2cc(Cl)cc(Cl)c2O)c([N+](=O)[O-])cc1OC,inactive
14,Nc1ccc2nc(-c3ccccc3)cnc2c1,inactive
15,O=C1NC(=S)S/C1=C/c1ccc(N2CCOCC2)o1,10 µM (active)
16,Cc1ccc(Cn2nc(C)c(NC(=O)CSc3nc4c(c(C(F)(F)F)n3)CCc3ccccc3-4)c2C)cc1,20 µM (active)
17,CCC(C)N1C(=O)S/C(=C/c2ccc(N3CCOCC3)cc2C)C1=O (centres undefined),inactive
18,CN1CCN(C2Cc3ccccc3Sc3cc(C(F)(F)F)ccc32)CC1 (centres undefined),39.8 µM (active)
19,Cc1ccccc1N1CCN(C2CCCN(C(=O)CSc3ccccn3)C2)CC1 (centres undefined),inactive
20,NC1=NC[C@H](c2ccccc2)N1CCc1cc(C(F)(F)F)cc(C(F)(F)F)c1,28.2 µM (active)
21,CCOC(=O)c1cc2c(=O)n3ccccc3nc2n(Cc2ccccc2)c1=N,inactive
22,CSc1ccc2c(c1)C(N1CCN(C)CC1)Cc1ccccc1S2 (centres undefined),22.4 µM (active) and 31.6 µM (active)

row,Structure (SMILES),Potency
1,Cc1cccc(N2CCN(C(=O)Cn3ncc4c3-c3cc(C)ccc3OC4)CC2C)c1 (centres undefined),39.8 µM (active)
2,COc1ccc(NC(=O)c2cc3c(=O)n(C)c4ccccc4c3s2)cc1OC,inactive
3,CCCOc1ccc(C2c3c(-c4ccccc4O)n[nH]c3C(=O)N2Cc2cccnc2)cc1 (centres undefined),35.5 µM (active)
4,CC1CCCC(NC(=O)c2ccc3c(SCC(=O)O)c4c(nc3c2)CCC4)C1C (centres undefined),inactive
5,CCCN(CCC)CCCN=C(S)Nc1ccc2nc3n(c(=O)c2c1)CCCCC3,inactive
6,Cc1ccc(S(=O)(=O)c2cc3c(=O)n4ccccc4nc3n(Cc3ccco3)c2=N)cc1,inactive
7,C[N+]1(CN2C(=O)C3C4C=CC(C4)C3C2=O)CCCCC1 (centres undefined),inactive
8,CCCC(=O)OCCNc1cc(Sc2nccn2C)c2nonc2c1[N+](=O)[O-],39.8 µM (active)
9,Cc1c(CCC(=O)NC2CC2)c(=O)oc2cc(O)ccc12,inactive
10,CN(C(=O)COC(=O)c1cc(-c2ccc(Cl)s2)nc2ccccc12)C1CCS(=O)(=O)C1 (centres undefined),inactive
11,Cc1nnc(Sc2cc(NCCO)c([N+](=O)[O-])c3nonc23)s1,28.2 µM (active)
12,O=C(CC1C(=O)NCCN1C(=O)Nc1ccccc1)Nc1ccc(F)cc1 (centres undefined),inactive
13,COC(=O)C1=C(C)N(Cc2ccccc2)C(NCc2ccc(OC)cc2)=N[C@H]1c1cccc(F)c1,35.5 µM (active)
14,Cc1ccc(S(=O)(=O)N2CCCN(C(=O)c3ccc(-n4cccn4)cc3)CC2)cc1,inactive
15,OCCn1ccc(-c2ccccc2OCc2ccc(F)cc2)n1,inactive
16,CCN1CCc2c(C#N)c(N3CCOCC3)nc(NCCO)c2C1,inactive
17,O=C1NC[C@@H](Cc2cccc3ccccc23)N(CCc2cc(C(F)(F)F)cc(C(F)(F)F)c2)C1=O,31.6 µM (active)
18,O=C(O)C(c1ccccc1)N1C(=O)/C(=C\c2ccc(O)c(O)c2)SC1=S (centres undefined),39.8 µM (active)
19,CC(C)(C)c1ccc2c(c1)OC(C(=O)N/N=C\c1ccncc1)CO2 (centres undefined),inactive
20,COc1ccc(Cl)cc1C(=O)NNC(=O)c1[nH]nc2ccccc12,inactive
21,c1ccc(CNc2nc(NCc3ccccc3)c3ccccc3n2)cc1,39.8 µM (active)
22,O=C(NC(c1ccccc1)c1ccsc1)C1CCN(CCOc2ccc(Cl)cc2Cl)CC1 (centres undefined),39.8 µM (active)

row,Structure (SMILES),Potency
1,N#CC(C#N)=C1C=C2C=C(N3CCOCC3)CCC2CC1 (centres undefined),inactive
2,CCOC(=O)c1c(O)cc(C)nc1O,inactive
3,CSc1nnc(NC(=O)c2nc(S(=O)(=O)Cc3ccccc3)ncc2Cl)s1,28.2 µM (active)
4,CCOC(=O)c1c(NC(=O)c2ccno2)c2cc([N+](=O)[O-])ccc2n1C,inactive
5,COc1cc(/C=C(/C#N)c2nc3ccccc3[nH]2)ccc1OCC(=O)Nc1ccccc1C,inactive
6,Cc1cc(C(=O)N2CCN(C(=O)c3ccco3)CC2)ccc1[N+](=O)[O-],inactive
7,CCCCNc1c(-c2ccc(OC)c(SC3CCCCC3)c2)nc2cnccn12,inactive
8,N#Cc1ncc(Cc2ccccc2)nc1C#N,39.8 µM (active)
9,CCCCN(CCCC)CC(O)Cn1c2ccccc2c(=O)c2ccccc21 (centres undefined),inactive
10,Cc1ccc(-c2cc(-c3ccco3)c(C#N)c(O)n2)cc1,inactive
11,COc1cccc(NC(=O)/C(C#N)=C/c2ccc(-c3ccc(C)cc3)o2)c1,inactive
12,N#Cc1c(N)n(-c2ccc(C(=O)O)cc2)c2nc3ccccc3nc12,inactive
13,CCCN1C(=O)/C(=C/c2c(N3CCNC(=O)C3CC(=O)OCC)nc3c(C)cccn3c2=O)SC1=S (centres undefined),inactive
14,O=C(Nc1ccccc1)NN(C(=O)CCl)c1ccccc1,22.4 µM (active)
15,O=C(C=P(c1ccccc1)(c1ccccc1)c1ccccc1)c1ccccc1-c1ccccc1C(=O)C=P(c1ccccc1)(c1ccccc1)c1ccccc1,20 µM (active)
16,CCOC(=O)c1ccc(-c2ccc(/C=C(\C#N)C(=O)NCC3CCCO3)o2)cc1 (centres undefined),inactive
17,NC(Cc1ccc(F)cc1)c1csc(Nc2ccc(C(=O)c3ccccc3)cc2)n1 (centres undefined),39.8 µM (active)
18,CCOc1cc(/C=C2/C(=N)N3N=C(CC(=O)N4CCCC4)SC3=NC2=O)ccc1O,inactive
19,O=C(Nc1ccc(F)cc1)c1cccnc1NCCc1ccccc1,inactive
20,OC(c1cccc(Cl)c1)c1nc(-c2ccc(C(F)(F)F)cc2)c[nH]1 (centres undefined),39.8 µM (active)
21,OCCCc1nc2n(n1)C(c1ccccc1)C=C(c1ccc(F)cc1)N2 (centres undefined),inactive
22,O=C(Nc1nc2c(s1)CN(Cc1ccccc1)CC2)c1c(F)cccc1F,inactive

row,Structure (SMILES),Potency
1,CN1CCC[C@H]1CCNc1ccc2c(=O)c3ccccc3n(C)c2c1,inactive
2,N#CCC(=O)Nc1ccc(C(=O)NNC(=O)c2ccccc2-n2cccc2)cc1,inactive
3,Cc1ccc(-n2nc(C)c(NC(=O)CCl)c2C)cc1C,35.5 µM (active)
4,Cc1ccc(N2CCN(S(=O)(=O)c3nnc(NC(=O)c4ccco4)s3)CC2)cc1,inactive
5,Nc1c(C(=O)N/N=C/c2ccc(F)cc2)oc2nc(-c3ccccc3)cc(-c3ccco3)c12,inactive
6,COc1ccc2c(c1)CCc1cn3ncc(C#N)c3nc1-2,inactive
7,CCCCN1C=C(C(=O)OC)C(c2ccccc2Cl)C(C(=O)OC)=C1,inactive
8,Cc1cc(NCCO)c2cc(O)ccc2n1,inactive
9,COc1ccccc1OCc1ccc(C(=O)Nc2ccccc2)cc1,inactive
10,CCOc1ccc(C(=O)NCC(c2ccc(Cl)cc2)N2CCCCC2)cc1 (centres undefined),14.1 µM (active)
11,O=C(C[C@H]1C/C=C\C[C@@H](NC(=O)OCC2c3ccccc3-c3ccccc32)C(=O)O[C@@H](c2ccccc2)CNC1=O)N[C@H](CO)Cc1ccccc1,31.6 µM (active)
12,C[C@@H]1CN([C@H](C)CO)S(=O)(=O)c2ccc(C#Cc3ccccc3F)cc2O[C@@H]1CN(C)C(=O)Cc1ccccc1,25.1 µM (active)
13,COc1ccc(/C=C/CN2CCN(CC(C)C)C(CCO)C2)cc1 (centres undefined),inactive
14,CN1CCN(c2ccc3sc(-n4ccc5ccccc54)nc3c2)CC1,39.8 µM (active)
15,O=C(CCS(=O)(=O)c1ccc(F)cc1)Nc1nc(-c2ccncc2)cs1,39.8 µM (active)
16,CCS(=O)(=O)c1ncc(Cl)c(C(=O)Nc2ccc(C)cc2)n1,35.5 µM (active)
17,COCc1cc(C)nc2sc(C(=O)Nc3nccs3)c(N)c12,inactive
18,CC(C)CN(C(=O)CN1CCCCCC1)c1c(N)n(CC(C)C)c(=O)[nH]c1=O,inactive
19,CCOc1cc(/C=C2\COc3ccccc3C2=O)cc(Br)c1OCC(=O)N(C)C,28.2 µM (active)
20,COc1ccc(OC)c(NC(=O)c2ccc(OC3CSC3)cc2)c1,inactive
21,CC(C)CC1C(=O)N(Cc2cn(Cc3ccco3)nn2)CCS(=O)(=O)N1Cc1ccc(-c2ccc(F)nc2)cc1 (centres undefined),25.1 µM (active)
